SW480 rereplic = inducers of DNA re-replication in SW480 colon cancer cells; AID 624297; Potency, µM (highest dose often 46.1 µM), inactives show at the top dose re-replication activation, actives largely listed as activators; SW480 DNA re-replication, Hoechst DNA content imaging, 48 h; 340,000 compounds, 1.8% hits; further: % of control where 0% means no effect; nearly all actives have a fitted effect of over 55% in size
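Per well, 250 cells were exposed to pinned compound for 48 hr. Nuclear DNA was visualised with Hoechst (40 min, 37 C) and total object intensity recorded by fluorescence scanning.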
KB-3-1 cytotox = kills parental KB-3-1 adenocarcinoma cells; Potency, µM (doses to about 46.1 µM), actives largely listed as cytotoxic; 400,000 compounds, 1.4% hits; KB-3-1 viability, CellTiter-Glo ATP luminescence, 72 h; further: on the % scale 0 is the no-effect control and ±100 the full control effect; nearly all actives have a fitted effect of over 60% in size
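Parental KB-3-1 adenocarcinoma cells in phenol-red-free DMEM with 10% FBS were pin-treated with compounds at several concentrations, incubated 72 h at 37 °C, and viability read by CellTiter-Glo luminescence; concentration-effect curves were fitted after normalization.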
MCF10A rereplic = induces DNA re-replication in MCF 10a normal breast cells; MCF 10A DNA re-replication, Hoechst nuclear intensity, 48 h; Potency, µM (doses to about 46.1 µM), without a hit: top-dose activity, positive = re-replication, actives largely listed as activators; 350,000 compounds, 2.9% hits; AID 624296; further: % of control where 0% means no effect; nearly all actives have a fitted effect of over 50% in size
KB-V1 MDR tox = kills drug-selected multidrug resistant KB-V1 cells; KB-V1 MDR cells viability, CellTiter-Glo, 72 h; Potency, µM (series often up to 46.1 µM), most hits filed as cytotoxic; 400,000 compounds, 3.4% hits; AID 1347076; further: on the % scale 0 is the no-effect control and ±100 the full control effect; nearly all actives have a fitted effect of over 60% in size
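Compound-treated KB-V1 multidrug-resistant cells, 72 h, 37 degrees C; viability by CellTiter-Glo. Fitted qHTS curves give the values.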
ELG1 repair inh = inhibitors of ELG1-dependent DNA repair in HEK293T cells; HEK293T ELG1-luciferase reporter, luminescence, 16 h; DNA damage induced by 5-fluorouridine; Potency, µM (titrated, usually from 46.1 µM), for the others: at the highest dose activity change, negative = inhibition, usual class: inhibitors; 330,000 compounds, 2.3% hits; AID 504467; further: on the % scale 0 is the no-effect control and ±100 the full control effect; nearly all actives have a fitted effect of over 55% in size
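DMSO vehicle served as the neutral condition. Each well held 2,000 cells given 5-fluorouridine plus compound; after 16 hr at 37 °C/5% CO2, ONE-Glo was added and luciferase measured 30 min later.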
Starred values were filed as active, the others as inactive; i = inactive; ? = inconclusive; nt = no result given; [ ] = another dose, or the depositor's remark. Sampled rows, rich in hits. Any-hit rate of the full collection: about 8.1%. The call rests on the fitted dose curve; in most records, active means well fitted curve in the direction sought with a large enough effect; inconclusive means small, poorly fitted or top-dose-only effect, or another doubt; inactive means no such curve, though single readings can be large; an effect the other way counts as inactive or inconclusive. Potency means the concentration at half of the fitted maximal effect.

SMILES | SW480 rereplic | KB-3-1 cytotox | MCF10A rereplic | KB-V1 MDR tox | ELG1 repair inh
O=C(c1cc(-c2cccc(Cl)c2)nc2ccccc12)N1CCN(c2ccccn2)CC1 | ? | i | ? | ? | 23.1µM*
Cn1nc(C(F)(F)F)cc1C(=O)Nc1ccc(-c2ccno2)cc1 | -8.0% | i | 0.6% | i | 13µM*
COC(=O)c1ccc2c(=O)n(CCCCCC(=O)N3CCN(c4ccc(OC)cc4)CC3)c(=O)[nH]c2c1 | nt | i | nt | i | nt
CN(C)C(=O)CSc1nnc(-c2cc(-c3cccs3)nc3ccccc23)o1 | ? | i | 10.3µM* | ? | 11.6µM*
COC(=O)c1cccc(NC(=O)CC2C(=O)NCCN2C(=O)Nc2cc(C)cc(C)c2)c1 (configuration not stated) | 1.2% | i | 6.5% | ? | -19.9%
CC1CCN(c2ccccc2NC(=S)NC(=O)c2cccs2)CC1 | -1.8%[9.22 µM] | i | 10µM* | i | 7.8%
Cc1cc(NC(=O)Nc2ccc(Cl)cc2)no1 | 17.6% | i | -13.8% | i | ?
Cc1cnc2c(c1SCC(=O)N(C)c1ccccc1)c(=O)n(C)c(=O)n2C | nt | i | nt | i | nt
CCc1noc(C)c1C(=O)N1CC(C)OC(C)C1 (configuration not stated) | -5.4% | i | 0.9% | i | -4.1%
O=C1Nc2ccc(S(=O)(=O)N3CCCCCC3)c3cccc1c23 | -0.2% | i | 20.6µM* | i | 6.8%
CC(=O)Nc1ccc(NC(=O)c2nc(SCc3ccccc3F)ncc2Cl)cc1 | nt | ? | nt | i | nt
COc1ccc(C(=O)NC2CCSc3ccccc32)cc1S(=O)(=O)N1CCOCC1 (configuration not stated) | -3.5% | i | -0.9% | i | 16.2%
O=C(c1ccc(F)cc1)C1CCN(Cc2ccccc2F)CC1 | nt | i | nt | i | nt
CCC(C(=O)OCC(=O)N(CCOC)c1c(N)n(Cc2ccccc2)c(=O)[nH]c1=O)c1ccccc1 (configuration not stated) | -2.2% | nt | -1.8% | nt | 1.7%
COc1cc(CNc2nc(C)c([N+](=O)[O-])c(C)c2C#N)cc(OC)c1OC | -1.6% | i | 14.9% | ? | 7.31µM*
O=C(CSc1ccccn1)N/N=C/c1ccccc1[N+](=O)[O-] | -2.3% | i | 8.1% | ? | ?
COc1ccc(N2CCN(C(=O)CNC(=O)Cc3ccc(Cl)cc3)CC2)cc1 | ? | 14.6µM* | ? | 10.3µM* | -17.6%
Cc1ccccc1OC(C)C(=O)Nc1ccc(S(=O)(=O)N2CCCC2)cc1 (configuration not stated) | -3.1% | nt | ? | nt | -22.5%
CSc1nc2ccccc2cc1/C=C(\C#N)c1ccc(Cl)c(Cl)c1 | ? | i | 7.31µM* | i | 7.6%
CCOc1ccccc1CNC(=O)c1cc2oc3ccccc3c2n1C | 25.9% | 7.31µM* | 14.6µM* | ? | 23.8%
Cc1cc(C)c(C#N)c(SCC(=O)Nc2nnc(-c3ccccc3)s2)n1 | 0.9% | i | 10.3µM* | i | 13.4%
COC(=O)c1sc2ccccc2c1-n1cccc1C(=O)C(=O)Nc1ccc(OC)cc1 | -5.2% | 5.8µM* | 28.3% | 8.2µM* | 13µM*
COc1ccccc1Nc1nc(N)nc(CSC(=S)N2CCCCC2)n1 | ? | i | 1.8% | ? | ?
CCCCCCCCC(=O)N/N=C/c1cccc(Br)c1 | 16.6% | i | 18.4µM* | i | 12.4%
Cc1cc(C)nc(N2CCCC(C(=O)NC(C)CCc3ccco3)C2)n1 (configuration not stated) | -0.3% | i | 4.8% | 10.3µM* | -13.0%
SMILES | SW480 rereplic | KB-3-1 cytotox | MCF10A rereplic | KB-V1 MDR tox | ELG1 repair inh
CC1CCCC(NC(=O)COC(=O)c2ccc(Cl)nc2)C1C (configuration not stated) | -17.1% | i | -0.5% | ? | 6.4%
Cc1cc(/C=C2\SC(=Nc3ccccc3)NC2=O)c(C)n1-c1ccc(S(N)(=O)=O)cc1 | 7.31µM* | 4.11µM* | 17.4% | ? | 11.2µM*
COc1c(C)cc(C(O)c2ncc(-c3ccccc3F)[nH]2)cc1C (configuration not stated) | nt | i | nt | ? | nt
O=C(NNc1ncc(C(F)(F)F)cc1Cl)c1c(Cl)cccc1Cl | ? | 5.8µM* | 6.51µM* | 2.91µM* | 15.5%
CCc1ccc(C2C(C(=O)Nc3ccccc3C)=C(C)Nc3nc(SCc4cccc(OC)c4)nn32)cc1 (configuration not stated) | nt | i | nt | i | nt
NC(=O)c1ccc(NC(=O)COC(=O)/C=C/c2cn(-c3ccccc3)nc2-c2cccnc2)cc1 | 5.17µM* | i | -2.6% | i | ?
C[C@@H]1[C@H](c2ccccc2)OCCS(=O)(=O)N1Cc1ccc(F)cc1 | nt | i | nt | ? | nt
COC(=O)c1ccc(C(=O)NC(=S)Nc2nc3c(s2)CC(C)CC3)cc1 (configuration not stated) | 2.9% | 16.4µM* | -5.9% | ? | ?
Cc1cnn(CCC(=O)NNC(=S)Nc2cccc(Cl)c2)c1 | 6.51µM* | i | -0.2% | i | ?
CCCCCCCCn1c(=O)c(C(=O)OC)c(N)c2ccccc21 | -12.4% | ? | 20.6µM* | ? | ?
O=C(c1ccccc1)c1c2c(cc3sc4ccccc4[n+]13)-c1cccc3cccc-2c13 | 7.9% | 20.6µM* | ? | ? | 18.4µM*
Fc1cccc(F)c1[B-](F)(F)F | ? | i | 1.0% | i | nt
CCN1C(=O)c2ccccc2S(=O)c2ccc(C(=O)N3CCN(c4cccc(C)c4)C(C)C3)cc21 (configuration not stated) | nt | 18.4µM* | nt | i | nt
Clc1ccccc1OCCCCn1ccnc1 | -6.4% | i | -1.4% | i | -2.0%
COc1ccc(C(=O)NNC(=S)NC(=O)c2ccc(F)cc2)cc1Br | -21.7% | i | 9.7% | ? | nt
COc1ccc(-c2ccnc3nc(Sc4ncc(C(F)(F)F)cc4Cl)nn23)cc1 | 6.0% | i | -2.0% | 14.6µM* | -2.6%
C[C@@H]1[C@H](c2ccccc2)OCCS(=O)(=O)N1Cc1ccccc1 | nt | i | nt | i | nt
N#CCC(=O)Nc1ccc(C(=O)NCCc2c[nH]c3ccccc23)cc1 | -4.1% | i | 16.2% | i | ?
Cc1ccc(C)c(S(=O)(=O)N2CCN(CC(=O)NC(C)c3ccccc3)CC2)c1 (configuration not stated) | -12.0% | i | 6.6% | i | -29.6%
O=c1nccc(N/N=C/c2ccccc2O)[nH]1 | ? | 6.51µM* | 7.6% | i | ?
O=C1NCCN1CCN1C(=O)c2ccccc2NC1c1ccccc1 (configuration not stated) | -12.8% | i | -0.2% | i | 9.8%
COc1ccc(NC(=O)Cn2nnc(-c3ccc(CN4CCOCC4)cc3)n2)c(OC)c1 | -1.6% | i | 8.6% | 20.6µM* | -21.1%

Source: PubChem
